# Experimental data published in PubChem BioAssay.
# The source made the active and inactive calls. Unless noted, the rule behind the calls is not given here.
# What was measured:
# [1] = test system: Wnt5a (protein binding on small-molecule microarray); experiment: Wnt5a binders on small-molecule microarray, primary screen, biophysical, 635/667 nm fluorescence (AID 1142); conditions: 635 nm fluorescence, higher = more signal;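 note: fluorescence read at 667 nm with signal to noise per printed feature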
# [2] = cell viability in Huh7 cells, primary screen, cytotoxicity control for HCV replication inhibitor project, CellTiter-Glo luminescence, basal, 48 h (AID 1143); conditions: Huh7 HCV replicon, higher = more signal, called active from +8 up or from −8 down;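 note: Huh7 hepatoma cells carrying a hepatitis C replication reporter with no stimulus; test concentration not given here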
# [3] = P. aeruginosa biofilm formation inhibitors, primary screen, PAO1 strain, BacTiter-Glo luminescence, LB-PBS (AID 1144); conditions: 12 h, higher = more signal
# [4] = CREB reporter modulators without forskolin, primary screen, cell-based, PC12, CRE-LacZ reporter, unstimulated (AID 1145); conditions: no forskolin, luminescence, 4.5 h, higher = more signal, called active from +8 up or from −8 down
# [5] = CREB reporter modulators under forskolin, primary screen, cell-based, PC12, CRE-LacZ reporter, forskolin-stimulated (AID 1146); conditions: luminescence, 4.5 h, higher = more signal, called active from +8 up or from −8 down;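 note: PC12 cells with 6xCRE LacZ reporter stimulated by forskolin 10 µM; beta-galactosidase reporter signal reflecting CREB driven transcription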
# [6] = target: Streptavidin (Streptomyces avidinii) (UniProt P22629); experiment: streptavidin binders on small-molecule microarray, primary screen, artefact control for SMM compound annotation, biophysical, 635/667 nm fluorescence (AID 1147); conditions: streptavidin binding, higher = more signal;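 note: signal reflects streptavidin binding to arrayed compounds as a control protein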
# Sequence of Streptavidin (Streptomyces avidinii) (P22629 whole entry, looked up): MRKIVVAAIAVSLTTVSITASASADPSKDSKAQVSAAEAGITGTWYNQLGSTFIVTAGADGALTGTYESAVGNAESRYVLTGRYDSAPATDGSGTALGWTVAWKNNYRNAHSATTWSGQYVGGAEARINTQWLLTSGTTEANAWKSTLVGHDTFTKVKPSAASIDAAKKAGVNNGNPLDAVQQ
# [7] = small-molecule binders of probe aInhba, primary screen, biochemical, small-molecule microarray, 635/667 nm fluorescence (AID 1148); conditions: higher = more signal;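 note: score merges 667nm spot fluorescence with signal-to-noise for antibody binding to printed compounds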
# Torsin-1A (Homo sapiens) [8] = target: Torsin-1A (Homo sapiens) (UniProt O14656); experiment: torsin A binders from cell lysate, primary screen, small-molecule microarray, wild-type, 635/667 nm (AID 1149); conditions: COS7 hTOR1A-WT lysate, 635 nm fluorescence, higher = more signal
# Sequence of Torsin-1A (Homo sapiens) (O14656 whole entry, looked up): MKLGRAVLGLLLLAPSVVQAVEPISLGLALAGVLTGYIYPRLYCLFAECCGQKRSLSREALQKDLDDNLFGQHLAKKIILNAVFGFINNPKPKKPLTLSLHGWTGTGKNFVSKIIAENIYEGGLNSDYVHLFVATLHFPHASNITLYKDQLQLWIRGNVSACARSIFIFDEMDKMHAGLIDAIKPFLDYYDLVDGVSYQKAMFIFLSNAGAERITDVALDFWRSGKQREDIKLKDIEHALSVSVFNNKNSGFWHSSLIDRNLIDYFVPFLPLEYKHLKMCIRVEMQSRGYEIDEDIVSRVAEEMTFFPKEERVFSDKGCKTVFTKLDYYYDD
# Torsin-1A (Homo sapiens) [9] = target: Torsin-1A (Homo sapiens) (UniProt O14656); experiment: small-molecule binders of mutant TOR1A in lysate, primary screen, cell lysate, small-molecule microarray, COS7 lysate, 635/667 nm fluorescence (AID 1150); conditions: COS7 hTOR1A mutant lysate, 635 nm fluorescence, higher = more signal;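 note: score pools 667 nm emission and signal to noise measuring lysate protein binding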
# [10] = test system: Sonic hedgehog protein (Shh); experiment: small-molecule binders of Shh protein, primary screen, biochemical, small-molecule microarray, 635/667 nm fluorescence (AID 1151); conditions: small-molecule microarray binding, 635 nm fluorescence; higher = more signal;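 note: Shh protein binding to compounds spotted on small-molecule microarray slides; score combines spot fluorescence intensity with signal-to-noise across triplicate slides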
Structure (SMILES),composite z-score [1],z-score [2],z-score [3],z-score [4],z-score [5],composite z-score [6],composite z-score [7],composite z-score (Torsin-1A (Homo sapiens) [8]),composite z-score (Torsin-1A (Homo sapiens) [9]),composite z-score [10]
CC(C)C(=C=CC[C@@H](O)c1ccccc1OCCO)C[C@@H](O)COCc1ccccc1,0.679,-5.62 (inactive),0.173 (inactive),18.5 (active),-0.762 (inactive),0.235,0.15,0.636,1.1,1.98
COC(=O)[C@@]1(Cc2ccccc2)[C@H]2c3cc(C(=O)N4CCCC4)n(Cc4cc(F)cc5c4OCOC5)c3C[C@H]2CN1C(=O)c1ccccc1,0.503,0.147 (inactive),-0.511 (inactive),-0.185 (inactive),0.444 (inactive),0.503,0.0982,-0.0566,1.26,-0.457
CCOC(=CC(=O)OC)CC(O)c1cccc(Cl)c1 (stereo not given),-0.256,-3.84 (inactive),0.114 (inactive),0.584 (inactive),-0.216 (inactive),-0.668,-0.204,1.31,0.522,-0.41
C=C(CCCC)/C(=C/C[C@@H](OC(=O)c1ccncc1)c1cccc(OCCO)c1)c1cnc2ccccc2c1,1.25,-3.08 (inactive),-0.772 (inactive),3.22 (inactive),0.644 (inactive),1.49,0.194,1.22,0.0816,2.09
COCCCNC(=O)[C@@]1(Sc2ccc(C)cc2)CC(=O)N(C2Cc3ccccc3C2)[C@@H]1c1ccc(CO)cc1I,-0.572,-0.712 (inactive),-0.141 (inactive),0.0909 (inactive),0.555 (inactive),-0.962,-0.157,-0.475,-1.29,-0.59
Cc1ccc(C(C)CC(O)C2C=CC3C(=O)N(c4ccccc4)C(=O)C3N2Nc2ccc(C(C)C)cc2)o1 (stereo not given),0.301,0.183 (inactive),-0.203 (inactive),0.246 (inactive),0.0702 (inactive),1.33,0.343,0.216,0.715,0.154
O=C(O)[C@H](Cc1ccccc1)n1cc(-c2ccccn2)nn1,0.0676,-0.437 (inactive),-0.0406 (inactive),0.688 (inactive),-0.377 (inactive),0.303,-0.0645,0.307,0.407,0.506
COc1cc(CO)cc(I)c1O[C@H]1C=C(C(=O)NCCO)C[C@@H](N(CC2CCCCC2)C(=O)c2ccc(C(F)(F)F)cc2)[C@@H]1O,-0.0143,-0.494 (inactive),-0.312 (inactive),2.57 (inactive),-1.22 (inactive),-0.0411,-0.0403,0.0494,0.0547,1.23
CC(C)C[C@@H]1NC(=O)[C@H]2C[C@@H](C(=O)NCCCCCC[N+](C)(C)C)[C@@H](c3cccc(OCCO)c3)N2C1=O,-0.0449,-0.192 (inactive),-0.616 (inactive),-0.256 (inactive),-0.139 (inactive),-0.368,0.0855,0.126,0.62,1.75
C=C(CCCC)C(=O)CC[C@@H](OC(=O)c1ccccc1-c1ccccc1C(=O)O)c1cccc(OCCO)c1,0.137,-0.854 (inactive),0.194 (inactive),3.31 (inactive),8.69 (active),-0.6,-0.231,0.604,0.561,1.68
C[C@]12C(=O)N(CCCCCCO)[C@@H]3C(=O)N(c4ccc(Cl)cc4)CC=CC31O[C@@H]1/C=C\CCCOC(=O)C12 (stereo not given in full),-0.143,-0.0337 (inactive),-1.5 (inactive),0.0686 (inactive),-0.475 (inactive),-0.781,-0.104,-1.38,-0.825,0.128
COC(=O)[C@@]1(Cc2ccc(OC)cc2)[C@H]2c3cc(C(=O)N(C)C)n(Cc4nc5ccccc5[nH]4)c3C[C@H]2CN1C(=O)c1ccccc1,0.38,-3.83 (inactive),0.179 (inactive),-0.375 (inactive),-0.139 (inactive),1.12,0.698,0.314,0.432,-0.388
CC(=O)n1cc(C(O)C2C=CC3C(=O)N(Cc4ccccc4)C(=O)C3N2n2cnnc2)c2ccccc21 (stereo not given),0.363,0.276 (inactive),1.3 (inactive),0.631 (inactive),-0.696 (inactive),1.05,-0.152,-0.466,-0.0022,0.204
CN(C)CCCCNC(=O)[C@H]1C[C@H]2C(=O)N[C@@H](CCCCN(C)C)C(=O)N2[C@H]1c1cccc(OCCO)c1,0.83,0.441 (inactive),0.251 (inactive),-1.07 (inactive),-0.535 (inactive),0.329,-0.305,0.68,0.86,2.08
COC(=O)[C@@]1(Cc2ccc(OC)cc2)[C@H]2c3cc(C(=O)N4CCCC4)n(CCc4cc5ccccc5[nH]4)c3C[C@H]2CN1C(=O)c1ccccc1,0.409,-1.84 (inactive),0.497 (inactive),-0.189 (inactive),0.375 (inactive),1.58,0.352,0.368,1.38,-0.309
C=CCN1C(=O)[C@@]2(O[C@@H](CCn3cc([C@H](O)c4ccccc4)nn3)[C@H]([Si](C)(C)c3ccc(OC)cc3)[C@H]2C)c2ccccc21,0.351,-3.85 (inactive),0.0526 (inactive),3.9 (inactive),-0.448 (inactive),-0.0664,0.134,-0.0628,-0.168,1.7
C=C(COC)/C(=C/C[C@@H](OC(=O)c1ccncc1)c1cccc(OCCO)c1)c1cnc2ccccc2c1,0.381,-8.02 (active),-0.639 (inactive),12.6 (active),0.818 (inactive),2.64,0.248,1.16,2.74,2.3
COC(=O)[C@@]1(Cc2ccc(OC)cc2)[C@H]2c3cc(C(=O)N(C)C)n(CCc4c[nH]c5ccc(O)cc45)c3C[C@H]2CN1C(=O)c1ccccc1,0.292,-2.69 (inactive),0.255 (inactive),0.383 (inactive),-0.292 (inactive),1.65,0.765,0.0612,0.263,-0.428
COC(=O)c1c(CC[C@@H](CO)NC(=O)N[C@H](Cn2cc(-c3ccccc3C)nn2)C(C)C)oc(C(C)=O)c1C(=O)OC,-0.338,-2.66 (inactive),-0.673 (inactive),1.5 (inactive),-0.644 (inactive),-0.0581,-0.003,-0.123,-0.171,-0.272
COc1ccc(NN2C(C(O)c3ccco3)C=CC3C(=O)N(C4CCCCC4)C(=O)C32)cc1 (stereo not given),0.495,-0.829 (inactive),-0.522 (inactive),0.323 (inactive),0.565 (inactive),0.965,0.0471,0.95,1.1,1.28
O=C1O[C@@H](c2ccccc2)[C@@H](c2ccccc2)N2[C@@H](c3ccccc3OCCO)[C@]3(C(=O)Nc4ccc(C#CCCO)cc43)[C@@H](C(=O)Nc3nc4ccccc4s3)[C@H]12,0.559,-0.975 (inactive),-0.562 (inactive),-0.671 (inactive),0.308 (inactive),1.39,0.269,0.515,0.585,1.36
CC1CC/C=C\[C@H]2OC34C=CCN(C(C)C)C(=O)[C@H]3N(CCCCCO)C(=O)[C@@H]4C2C(=O)O1 (stereo not given in full),-0.432,-0.262 (inactive),1.39 (inactive),1.67 (inactive),-0.478 (inactive),-1.16,-0.157,-1.14,-0.751,-0.375
C=CC[C@@]12N=C(c3ccc(OCCCO)cc3)O[C@@H]1c1ccccc1N(CCS(=O)(=O)c1ccccc1)C2=O,0.518,-3.23 (inactive),-0.196 (inactive),-0.744 (inactive),-2.22 (inactive),1.41,0.136,0.558,0.264,1.62
COc1c(C)cc(-c2cc3c(c(-c4ccccc4)n2)[Si](C(C)C)(C(C)C)OC3)cc1C,0.0775,0.109 (inactive),-0.661 (inactive),-0.491 (inactive),-0.478 (inactive),0.657,-0.0313,0.124,-0.402,0.513
COC(=O)[C@H](Cc1ccccc1)N1CC(/C=C/C2CC2)=C[C@@H]1[C@@H](O)Cc1ccccc1,0.624,-1.63 (inactive),-1.18 (inactive),3.31 (inactive),5.89 (inactive),0.756,0.0471,0.957,-0.038,1.81
C=CCNC(=O)[C@@H]1[C@H]2C(=O)O[C@H](c3ccccc3)[C@H](c3ccccc3)N2[C@H](c2ccc(OCCO)cc2)[C@@]12C(=O)N(C(=O)OCCOC)c1ccc(C#CC3=CCCCC3)cc12,0.335,-2.81 (inactive),0.576 (inactive),0.2 (inactive),0.886 (inactive),0.902,0.104,0.694,0.823,1.46
O=C(N1CCCCC1)[C@@]1(Cc2ccccc2)COC(c2ccc(OCCCO)cc2)=N1,1.03,-2.49 (inactive),0.496 (inactive),-0.128 (inactive),-0.628 (inactive),0.85,0.322,0.442,0.67,0.934
